Measured values reported in the supplement of paper PMC8728848.
This excerpt belongs to a sample that is enriched for the strongest signals.

How the values were obtained:
Experiment in all cases: glycan array binding signal (z-score within array); higher = stronger binding
Details in all cases: glycan notation: IUPAC condensed, linker removed
Fuc(a1-2)Gal = biological target: Fuc(a1-2)Gal
Outline: (§1)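 Arrays were curated from the Consortium for Functional Glycomics database, 3228 in total, and kept only where the protein sequence was available. Binding is expressed as a within-array Z-score. This score was averaged across arrays of the same protein sequence at different concentrations or buffers and across linkers, and negative values can be read as non-binding.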

Fuc(a1-2)Gal(b1-4)Glc6S = biological target: Fuc(a1-2)Gal(b1-4)Glc6S
Outline: as §1

[1] = biological target: Fuc(a1-2)Gal(b1-4)GlcNAc(b1-2)Man(a1-3)[Fuc(a1-2)Gal(b1-4)GlcNAc(b1-2)Man(a1-6)]Man(b1-4)GlcNAc(b1-4)[Fuc(a1-6)]GlcNAc
Outline: as §1

[2] = biological target: Fuc(a1-2)Gal(b1-4)GlcNAc(b1-3)GalNAc
Outline: as §1

[3] = biological target: Fuc(a1-2)Gal(b1-4)[Fuc(a1-3)]GlcNAc(b1-3)GalNAc
Outline: as §1

[4] = biological target: Fuc(a1-2)Gal(b1-4)[Fuc(a1-3)]GlcNAc(b1-3)[Neu5Ac(a2-6)Gal(b1-4)GlcNAc(b1-6)]Gal(b1-4)Glc
Outline: as §1

[5] = biological target: Fuc(a1-2)[Gal(a1-3)]Gal(b1-4)GlcNAc(b1-6)GalNAc
Outline: as §1

[6] = biological target: Fuc(a1-2)[Gal(a1-3)]Gal(b1-4)[Fuc(a1-3)]Glc
Outline: as §1

[7] = biological target: Fuc(a1-2)[GalNAc(a1-3)]Gal
Outline: as §1

[8] = biological target: Fuc(a1-3)[Gal(b1-4)]GlcNAc(b1-2)Man(a1-3)[Fuc(a1-3)[Gal(b1-4)]GlcNAc(b1-2)Man(a1-6)]Man(b1-4)GlcNAc(b1-4)GlcNAc
Outline: as §1

[9] = biological target: Fuc(a1-3)[Gal(b1-4)]GlcNAc(b1-2)Man(a1-3)[Fuc(a1-3)[Gal(b1-4)]GlcNAc(b1-2)Man(a1-6)]Man(b1-4)GlcNAc(b1-4)[Fuc(a1-6)]GlcNAc
Outline: as §1

[10] = biological target: Fuc(a1-3)[Gal3S(b1-4)]GlcNAc
Outline: as §1

Fuc(a1-4)GlcNAc = biological target: Fuc(a1-4)GlcNAc
Outline: as §1

Fuc(b1-3)GlcNAc = biological target: Fuc(b1-3)GlcNAc
Outline: as §1

Gal(a1-3)Gal(b1-3)GlcNAc = biological target: Gal(a1-3)Gal(b1-3)GlcNAc
Outline: as §1

[11] = biological target: Gal(a1-3)Gal(b1-3)GlcNAc(b1-3)GalNAc
Outline: as §1

Gal(a1-3)Gal(b1-4)Glc = biological target: Gal(a1-3)Gal(b1-4)Glc
Outline: as §1

Gal(a1-3)Gal(b1-4)GlcNAc = biological target: Gal(a1-3)Gal(b1-4)GlcNAc
Outline: as §1

[12] = biological target: Gal(a1-3)Gal(b1-4)GlcNAc(b1-3)GalNAc
Outline: as §1

Gal(a1-4)Gal(b1-4)GlcNAc = biological target: Gal(a1-4)Gal(b1-4)GlcNAc
Outline: as §1

[13] = biological target: Gal(b1-3)GlcNAc(b1-3)Gal(b1-4)GlcNAc(b1-3)Gal(b1-4)GlcNAc(b1-2)[Gal(b1-3)GlcNAc(b1-3)Gal(b1-4)GlcNAc(b1-3)Gal(b1-4)GlcNAc(b1-6)]Man(a1-6)[Gal(b1-3)GlcNAc(b1-3)Gal(b1-4)GlcNAc(b1-3)Gal(b1-4)GlcNAc(b1-2)Man(a1-3)]Man(b1-4)GlcNAc(b1-4)[Fuc(a1-6)]GlcNAc
Outline: as §1

[14] = biological target: Gal(b1-3)GlcNAc(b1-3)GalNAc
Outline: as §1

[15] = biological target: Gal(b1-3)[Fuc(a1-4)]GlcNAc(b1-2)Man(a1-3)[Gal(b1-3)[Fuc(a1-4)]GlcNAc(b1-2)Man(a1-6)]Man(b1-4)GlcNAc(b1-4)[Fuc(a1-6)]GlcNAc
Outline: as §1

[16] = biological target: Gal(b1-3)[Fuc(a1-4)]GlcNAc(b1-3)Gal(b1-3)[Fuc(a1-4)]GlcNAc
Outline: as §1

Gal(b1-4)Glc = biological target: Gal(b1-4)Glc
Outline: as §1

[17] = biological target: Gal(b1-4)GlcNAc(b1-3)Gal(b1-4)GlcNAc(b1-3)Gal(b1-4)GlcNAc
Outline: as §1

[18] = biological target: Gal(b1-4)GlcNAc(b1-3)Gal(b1-4)GlcNAc(b1-3)Gal(b1-4)GlcNAc(b1-2)[Gal(b1-4)GlcNAc(b1-3)Gal(b1-4)GlcNAc(b1-3)Gal(b1-4)GlcNAc(b1-6)]Man(a1-6)[Gal(b1-4)GlcNAc(b1-3)Gal(b1-4)GlcNAc(b1-3)Gal(b1-4)GlcNAc(b1-2)Man(a1-3)]Man(b1-4)GlcNAc(b1-4)[Fuc(a1-6)]GlcNAc
Outline: as §1

[19] = biological target: Gal(b1-4)GlcNAc(b1-3)Gal(b1-4)GlcNAc(b1-3)Gal(b1-4)GlcNAc(b1-3)Gal(b1-4)GlcNAc(b1-3)Gal(b1-4)GlcNAc(b1-2)Man(a1-3)[Gal(b1-4)GlcNAc(b1-3)Gal(b1-4)GlcNAc(b1-3)Gal(b1-4)GlcNAc(b1-3)Gal(b1-4)GlcNAc(b1-3)Gal(b1-4)GlcNAc(b1-2)Man(a1-6)]Man(b1-4)GlcNAc(b1-4)[Fuc(a1-6)]GlcNAc
Outline: as §1

B1: SP16664D-bth-476-27-476 (Bacteroides thetaiotaomicron) (protein)
chain: DDLEVGKNIDESAYSGIYENNAYLRDGKSNLVSKVVELHGETYATTVKMGLSKTPNTATSAKVKIDAAYLETYNKAHNTDFALYPQDLVTFANEGILTVNANTKSAEVEMTIRAGEGLQEDKTYAIPVAISDQSSDITIKDEDAKHCIYLVKDMRNAGDAYKGEGVMQGYLFFEVNDVNPLNTLSFQLENGKLLWDVVVLFAANINYDAEAGRPRVQCNPNVQYLLDNNETLLQPLRRRGVKVLLGLLGNHDITGLAQLSEQGAKDFAREVAQYCKAYNLDGVNYDDEYSNSPDLSNPSLTNPSTAAAARLCYETKQAMPDKLVTVFDWGQMYGVATVDGVDAKEWIDIVVANYGSAAYPIGQMTKKQCSGISMEFNLGGGGSLSASKAQSMIDGGYGWFMGFAPSPAKYGSVFSRLQGGGEVLYGSNVAAPTIFYKKNDPTPYKYPDDL
- glycan array binding signal (z-score) (Fuc(a1-2)Gal): -0.249
- glycan array binding signal (z-score) (Fuc(a1-2)Gal(b1-4)Glc6S): 0.006
- glycan array binding signal (z-score) [1]: 0.161
- glycan array binding signal (z-score) [2]: -0.244
- glycan array binding signal (z-score) [3]: 0.134
- glycan array binding signal (z-score) [4]: -0.167
- glycan array binding signal (z-score) [5]: 0.007
- glycan array binding signal (z-score) [6]: -0.184
- glycan array binding signal (z-score) [7]: -0.152
- glycan array binding signal (z-score) [8]: 0.013
- glycan array binding signal (z-score) [9]: 3.02
- glycan array binding signal (z-score) [10]: -0.196
- glycan array binding signal (z-score) (Fuc(a1-4)GlcNAc): 5.19
- glycan array binding signal (z-score) (Fuc(b1-3)GlcNAc): -0.141
- glycan array binding signal (z-score) (Gal(a1-3)Gal(b1-3)GlcNAc): 0.314
- glycan array binding signal (z-score) [11]: -0.337
- glycan array binding signal (z-score) (Gal(a1-3)Gal(b1-4)Glc): -0.117
- glycan array binding signal (z-score) (Gal(a1-3)Gal(b1-4)GlcNAc): -0.212
- glycan array binding signal (z-score) [12]: -0.12
- glycan array binding signal (z-score) (Gal(a1-4)Gal(b1-4)GlcNAc): -0.17
- glycan array binding signal (z-score) [13]: 0.144
- glycan array binding signal (z-score) [14]: 0.061
- glycan array binding signal (z-score) [15]: 0.054
- glycan array binding signal (z-score) [16]: 1.49
- glycan array binding signal (z-score) (Gal(b1-4)Glc): -0.258
- glycan array binding signal (z-score) [17]: 0.004
- glycan array binding signal (z-score) [18]: 1.01
- glycan array binding signal (z-score) [19]: 20
